# Screening data deposited in PubChem by several laboratories.
# TWEAK-Fn14 inh = inhibitors of TWEAK-Fn14 interaction signaling; TWEAK-stimulated Fn14 reporter cells, luciferase luminescence, 8 h; inhibition, % at 10 µM; 360,000 compounds, 2% hits; in the data active = inhibition above about 50%
# TROY signal inh = TROY signaling inhibition. inhibition, % at 10 µM. AID 1347056. 360,000 compounds, 0.98% hits. Q293 LMP1-TROYcd NF-kB luciferase reporter, 4 h;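 active = compounds whose plate-normalised and pattern-corrected inhibition of the luciferase reporter signal at the single screening dose is 50% or more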
# TRAIL sens C8 = sensitizes caspase-8 expressing cells to TRAIL | NB7+C8 cells + TRAIL, ATPlite viability luminescence | inhibition (viability loss, TRAIL sensitization), % at 10 µM | 360,000 compounds, 1% hits;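 active = compounds causing at least 50% loss of cell viability in the single-dose screen, relative to plate controls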
# aSyn 5UTR inh = MLPCN primary screen, SNCA 5' untranslated region | alpha-synuclein 5'UTR reporter, inhibitor activity | inhibition, % (tested at 7.5 µM) | 300,000 compounds, 0.82% hits | AID 1813; in the data active = inhibition above about 60%;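 note: H4 neuroglioblastoma cells stably carrying SNCA 5'UTR luciferase fusion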
# HIF-2a inh = blocks HIF-2a reporter activity | 786-0 RCC cells HIF-2a reporter, luciferase luminescence, overnight | inhibition, % at 18.8 µM | 360,000 compounds, 0.72% hits | AID 624352;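 active = inhibition of the luminescence signal of 40% or more relative to plate controls, in a single-dose primary screen at 18.75 µM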
# HSP90 refold inh = blocks HSP90-mediated luciferase refolding in reticulocyte lysate. Rabbit reticulocyte lysate, luciferase refolding luminescence, 3 h. inhibition, % at 5.6 µM. 290,000 compounds, 0.91% hits;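 active = inhibition above the screen-wide mean plus 3 SD, computed separately per campaign, cut at about 16% in these data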;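 note: inhibitors lower the luminescence because luciferase stays unfolded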
# Numbers stand for hits; n = inactive; x = no result shown. Hits are enriched below; roughly 3.9% of the tested compounds scored in any of these assays.
SMILES,TWEAK-Fn14 inh,TROY signal inh,TRAIL sens C8,aSyn 5UTR inh,HIF-2a inh,HSP90 refold inh
COc1ccc(-n2c(=S)[nH]c3cc(C(=O)Nc4ccc(C)c(F)c4)ccc3c2=O)c(OC)c1,54,n,n,n,n,n
Cc1cc(F)ccc1C(O)c1ncc(-c2ccccc2C(F)(F)F)[nH]1 (stereo not drawn),n,n,n,x,n,x
COc1ccc(-c2ccc(C(=O)Nc3cc(OC)c(OC)c(OC)c3)c3occc23)c(C)c1,n,n,n,x,n,x
CCOc1ccccc1CNC(=O)Cn1nc(C)c2c(C)n(-c3ccc(C)cc3)nc2c1=O,58.2,n,n,n,n,n
COc1cc(C(=O)NCC2CCCO2)cc(Br)c1OCc1ccccc1 (stereo not drawn),n,n,n,x,n,x
COc1ccc(CNC(=O)c2cccc3c(-c4cccnc4)coc23)cc1OC,64,50,n,x,n,x
Cc1nc(C)c(-c2csc(Nc3ccc(Cl)cn3)n2)s1,56.7,n,n,x,n,x
O=C(NCCC1=CCCCC1)C1CCC(CNc2nc(=S)[nH]c3ccccc23)CC1 (stereo not drawn),n,n,n,99,n,n
COc1ccccc1CNc1nc(NCc2ccccc2)nc2ccsc12,n,50,n,x,n,x
Cc1ccc(/C=C2/CNC/C(=C/c3ccc(C)cc3)C2=O)cc1,103.7,n,n,x,84.7,x
CCOC(=O)Cc1csc(NC(=O)c2cc3c(s2)CCCC3)n1,n,n,54,n,n,n
O=C(Nc1ccccc1[N+](=O)[O-])c1cncc(Br)c1,103.9,n,n,n,n,n
COc1cc(C=c2c3ccccc3n3c2cc(-c2ccccc2)[n+]3C)cc(OC)c1OC,n,n,n,x,n,x
N#Cc1cccc(C(Br)S(=O)(=O)c2ccccc2)c1 (stereo not drawn),n,n,n,x,n,x
CC(=O)Nc1ccc(OCC(O)Cn2c3ccccc3c3ccccc32)c(C)c1 (stereo not drawn),58,n,n,n,n,n
CCOc1ccccc1N1CCN(C(=O)c2ccc(Cl)c(S(=O)(=O)N3CCCCC3)c2)CC1,n,53.3,n,x,n,x
Cc1ccc(C(=O)N/C(=C\c2ccccc2)C(=O)NCC2CCCO2)cc1 (stereo not drawn),n,n,n,n,n,n
COc1cccc(CN2CCC2(C)C(=O)NCc2cccc(C(F)(F)F)c2)c1OC (stereo not drawn),n,n,n,x,n,x
CCc1ccc(-n2cccc2/C=C2/C(=N)N3C(=NC2=O)SN=C3S(C)(=O)=O)cc1,n,59,n,n,n,n
CN1C(=O)c2ccccc2CC12c1ccccc1C(=O)N2C (stereo not drawn),n,n,n,x,n,x
COc1cc(NCCCCC(C)N)c2nccc(C)c2c1 (stereo not drawn),n,n,53.6,x,n,x
COc1ccc(OC)c(NS(=O)(=O)c2ccc(N3CCCC3=O)cc2)c1,n,n,n,111,n,n
Nc1ccc(-c2nc3cc([N+](=O)[O-])ccc3o2)cc1,n,n,n,n,n,n
O=C(c1ccc(Cl)nc1)c1cccs1,x,x,x,n,x,n
COc1cc(/C=N/N=C(N)N)ccc1OCc1ccc(Cl)cc1,81,62,n,n,n,n
SMILES,TWEAK-Fn14 inh,TROY signal inh,TRAIL sens C8,aSyn 5UTR inh,HIF-2a inh,HSP90 refold inh
COCCOC(=O)c1[nH]c2c(c1C)C(=O)CC(c1cccs1)C2 (stereo not drawn),n,n,n,64,n,n
CC1(C(=O)NS(=O)(=O)c2cccc(C#N)c2)CCN1C(=O)c1cccc2ccccc12 (stereo not drawn),n,n,n,x,n,x
Cc1ccccc1CN1C(=O)CSCC1(C)C(=O)NC(C)C (stereo not drawn),x,x,n,x,n,x
Cc1c(C(=O)NCc2cccnc2)oc2ccc(S(=O)(=O)N3CCC4(CC3)OCCO4)cc12,n,n,n,n,n,n
O=C(CCCN1C(=O)/C(=C\c2ccccc2)SC1=S)Nc1ccc(O)cc1C(=O)O,n,n,n,n,n,n
Cc1cc(NCCCn2ccnc2)n2nc(C)c(-c3ccccc3)c2n1,n,n,n,n,n,n
CC(C)(C)c1ccc(OCc2ccc(C(=O)N/N=C/c3ccc(O)c(O)c3)cc2)cc1,n,n,n,n,n,17
COc1cc(CN2C[C@@H](CO)O[C@@H](n3cnc4c(NCc5ccc(F)cc5)ncnc43)C2)cc(OC)c1OC,n,n,n,x,n,x
OC[C@@H]1CN(Cc2ccccc2)C[C@H](n2cnc3c(NC4CC4)ncnc32)O1,n,n,n,x,n,x
CS(=O)(=O)c1ccccc1C(=O)Nc1ccccc1Cc1ccccc1,n,n,n,n,n,n
Oc1ccc(C[C@H]2CNC(=S)N2CC2CCCN2C[C@H](Cc2ccc(O)cc2)N2C[C@H](Cc3ccccc3)N(CCc3ccccc3)C2=S)cc1 (stereo partly drawn),55,n,n,x,n,x
Cc1[nH]c2ccccc2c1C(=O)C(C)OC(=O)c1ccccc1NCCO (stereo not drawn),53,n,n,n,n,x
CCOC(=O)CSC1=C(C#N)C(c2ccc(Cl)cc2)CC(=O)N1 (stereo not drawn),n,n,n,n,n,n
NS(=O)(=O)c1ccc(CCNc2nn3c(-c4ccc(F)c(Cl)c4)cnc3s2)cc1,56,n,n,x,n,x
CC(C)CCn1c(SCC(=O)N2CC(=O)Nc3ccccc32)nc2scc(-c3cccs3)c2c1=O,n,n,n,n,n,n
Cc1nc2ccccc2c(=O)n1Cc1ccco1,n,n,n,n,n,n
CCN(CC)c1ccc(N=C2C=CC(=O)C=C2NC(C)=O)cc1,n,n,n,x,n,x
Cc1ccc(S(=O)(=O)N/N=C/c2cccc([N+](=O)[O-])c2)cc1,n,n,n,n,n,n
O=C(Nc1cccc(C(F)(F)F)c1)c1csc([C@@H]2O[C@H](CO)[C@@H](O)[C@H]2O)n1,n,n,n,x,n,x
COc1cc(/C=C/C(=O)N2CCN(C(=O)/C=C/c3cc(OC)c(OC)c(OC)c3)CC2)cc(OC)c1OC,n,n,n,n,n,n
O=C(CC1SC(N2CCCCC2)=NC1=O)Nc1cccc(C(=O)N2CCCC(C(F)(F)F)C2)c1 (stereo not drawn),n,n,n,x,n,x
COc1ccc(N(CC(=O)Nc2ccc3c(c2)OCCO3)S(=O)(=O)c2cccnc2)cc1,57,n,n,x,n,n
O=C(Cc1cccs1)NCCSc1c(-c2ccc(Cl)cc2)[nH]c2ccccc12,81,51,n,n,n,n
O=C(c1cc(-c2ccc(Cl)c(Cl)c2)on1)N1CCCCCC1,n,n,n,n,n,n
COc1ccc(CCNc2nc(C)nc3c2oc2ccccc23)cc1OC,n,53.3,n,n,n,n
CCOc1ccc(S(=O)(=O)N2CCCCC2)cc1NC(=O)Cc1ccccc1,n,51.2,n,x,n,x
CCCCCCn1c(=O)n2n(c1=O)C[C@]1(OC(=O)NCc3ccco3)CN(S(=O)(=O)c3ccc(C)cc3)C[C@]1(O)C2,n,n,n,x,n,x
